The supplement of paper PMC12636033
± gives the standard deviation of the averaged measurements. The full ranking holds about 33,000 sequences; the median of “E-score (rank enrichment, -0.5 to 0.5)” is about -0.0075, and the highest 2% start at about 0.23. The sample holds the highest values, similar sequences and a random draw of the others, so the mix is not that of the screen.

system: WT Max(13-93) synthetic (M65Nle); assay: PBM 8-mer E-score (E-score (rank enrichment, -0.5 to 0.5)); higher = stronger preferential binding
Procedure: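 Protein binding microarray (universal PBM chip covering all 10-mers in fixed probe flanks) with chemically synthesized human Max(13-93) bHLH-LZ analogs (not full-length Max) bearing noncanonical residues (hArg, Tha, Aib, Nle at 65) and aromatic Cys staples. Read-out per 8-mer (and its reverse complement): E-score (rank-based enrichment, -0.5 to 0.5) and Z-score of median probe intensity.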

| Sequence | PBM 8-mer E-score |
| --- | --- |
| AATAATTC | 0.0855 ± 0.084 |
| CTATTTAA | 0.0374 ± 0.0014 |
| ACGTGCTC | 0.298 ± 0.013 |
| CGTGAGCA | -0.0547 ± 0.079 |
| CATCTCAA | 0.104 ± 0.017 |
| ACATACAT | 0.26 ± 0.042 |
| GCATAGTA | 0.0884 ± 0.0015 |
| CCGCGTAG | -0.0165 ± 0.042 |
| CCTCAACG | -0.187 ± 0.062 |
| AAATGATA | 0.197 ± 0.029 |
| ATTCGATA | 0.0933 ± 0.11 |
| CACGCGTG | 0.349 ± 0.015 |
| AACGATCC | -0.124 ± 0.023 |
| AGGTGATG | -0.035 ± 0.048 |
| ATACGATC | -0.0258 ± 0.1 |
| CCCATTAA | 0.0514 ± 0.069 |
| GCAGAAGC | -0.118 ± 0.075 |
| AATGGTTA | 0.147 ± 0.038 |
| CTGTATGA | 0.012 ± 0.079 |
| CTTGCAGC | -0.155 ± 0.06 |
| ACCATGTA | 0.162 ± 0.065 |
| GACATGTC | 0.163 ± 0.042 |
| CCTAGAAC | -0.0877 ± 0.0018 |

| Sequence | PBM 8-mer E-score |
| --- | --- |
| AACTCCGG | -0.0587 ± 0.069 |
| AGCGTGTA | 0.11 ± 0.018 |
| GAATGTGA | 0.0246 ± 0.0085 |
| AAATTCGG | 0.0747 ± 0.038 |
| GTGTCCTA | -0.012 ± 0.016 |
| ACAGCGTC | 0.0682 ± 0.028 |
| AAGGAGCC | -0.118 ± 0.072 |
| ATATTAGG | 0.244 ± 0.036 |
| GAATAAAA | 0.184 ± 0.097 |
| AGGGGTCC | -0.221 ± 0.0076 |
| CGCATGCC | 0.141 ± 0.068 |
| ATTAACTC | 0.16 ± 0.064 |
| ATAGCAGG | -0.0492 ± 0.15 |
| ATAAAGTC | 0.258 ± 0.062 |
| ATTTGAAA | 0.124 ± 0.0068 |
| ATGTGAGA | 0.231 ± 0.13 |
| AAAATGAA | 0.138 ± 0.00081 |
| GCATATGC | 0.245 ± 0.008 |
| AAGGTTGA | 0.14 ± 0.0094 |
| CAAAATGC | 0.0988 ± 0.086 |
| CATTGTAA | 0.134 ± 0.067 |
| ATGTATTA | 0.225 ± 0.086 |
| GCTACTTA | 0.0733 ± 0.061 |

| Sequence | PBM 8-mer E-score |
| --- | --- |
| CAAGACAA | 0.123 ± 0.084 |
| GAACCAGC | -0.132 ± 0.07 |
| TACATCTA | 0.0666 ± 0.053 |
| TCAACTCA | -0.088 ± 0.024 |
| ACATAACA | 0.215 ± 0.0054 |
| AGGTGGGG | 0.0712 ± 0.15 |
| GTGAGGGA | -0.116 ± 0.061 |
| CGCCGTTC | -0.101 ± 0.024 |
| CATCGTGG | -0.0807 ± 0.055 |
| CTTACCGC | -0.13 ± 0.11 |
| CATGTGCG | 0.296 ± 0.028 |
| AAAAATTT | 0.14 ± 0.091 |
| AGTGGAGG | 0.0658 ± 0.0029 |
| AGATAACC | 0.0122 ± 0.027 |
| CCATATGC | 0.112 ± 0.14 |
| AACGTGCA | 0.283 ± 0.044 |
| GCATGACA | 0.2006 ± 0.0015 |
| TATCAACA | 0.192 ± 0.053 |
| GCATGGCC | 0.0853 ± 0.066 |
| AGAATAAG | -0.0395 ± 0.13 |
| AATTGGCA | 0.139 ± 0.04 |
| AACAGTGG | -0.0694 ± 0.089 |
| ATCGGTTG | -0.0382 ± 0.099 |

| Sequence | PBM 8-mer E-score |
| --- | --- |
| CCATGTAC | 0.0683 ± 0.0021 |
| AAACAAGT | 0.0146 ± 0.12 |
| CTGGTGAA | -0.0735 ± 0.0064 |
| CCGCCCGG | -0.265 ± 0.039 |
| CCCCTCCA | 0.186 ± 0.16 |
| CGGGTCAA | -0.125 ± 0.03 |
| ACCATGCC | 0.00171 ± 0.051 |
| GGCGTGCA | 0.0504 ± 0.037 |
| GCGTGGTA | 0.215 ± 0.12 |
| AAGCATGT | 0.277 ± 0.024 |
| CCATGGTA | 0.0299 ± 0.078 |
| ATTTCGTG | 0.0519 ± 0.051 |
| GGAAGTAA | 0.238 ± 0.048 |
| AGGTGTTA | 0.0454 ± 0.019 |
| CATGGAAC | 0.0484 ± 0.039 |
| GATCAAGA | -0.00477 ± 0.11 |
| CATGGTCC | 0.0038 ± 0.074 |
| GTGGTGCA | 0.0246 ± 0.1 |
| CCATATAA | 0.174 ± 0.02 |
| ATCGTGAC | -0.123 ± 0.014 |
| ACTGCAGT | -0.0688 ± 0.15 |
| GACACAAA | 0.24 ± 0.048 |
| AACGAGCG | -0.0104 ± 0.028 |

| Sequence | PBM 8-mer E-score |
| --- | --- |
| CTGAAGCC | -0.13 ± 0.039 |
| GCATAACA | 0.27 ± 0.04 |
| GGGATGAA | -0.0123 ± 0.093 |
| AAATATAG | 0.238 ± 0.099 |
| TCATTGCA | 0.0909 ± 0.036 |
| CAATCACG | 0.274 ± 0.05 |
| TCTAATAA | 0.272 ± 0.069 |
| CACTTAGG | -0.0583 ± 0.16 |
| AACACGTC | 0.0692 ± 0.09 |
| AAATAACG | 0.26 ± 0.0036 |
| AGCATGTA | 0.238 ± 0.019 |
| AATGCCGC | -0.0772 ± 0.0051 |
| ATCAAACA | 0.238 ± 0.041 |
| AACAGACA | 0.184 ± 0.011 |
| CACTATAA | -0.0318 ± 0.027 |
| AACAATTA | 0.248 ± 0.061 |
| ATCACGTG | 0.481 ± 0.006 |
| TTGGACAA | 0.137 ± 0.038 |
| AGGGTTTA | 0.152 ± 0.0074 |
| CACGCGGG | 0.224 ± 0.044 |
| TACAAATA | 0.154 ± 0.042 |
